Unmarked numbers belong to inactive results.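 Rule for the calls, unless noted: active = fluorescence slope after compound addition differing from the mean of all screened samples at 99.7% confidence, in either direction; inactive = the rest.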
The compounds below were run against Voltage-gated potassium channel subunit beta-2 (Rattus norvegicus) (UniProt P62483) (assay: KvBeta positive modulators, primary screen, biochemical, NADPH fluorescence (AID 623;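 active = NADPH fluorescence slope more negative than the mean of all samples by about 3 SD, 99.7% confidence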;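 note: fluorescence intensity change per second fitted from 20 to 320 s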)). Details: Recombinant KvBeta, NADPH fluorescence decrease slope, 10 min; at 10 µM; hits give low values.
Sequence of Voltage-gated potassium channel subunit beta-2 (Rattus norvegicus) (P62483 whole entry, looked up): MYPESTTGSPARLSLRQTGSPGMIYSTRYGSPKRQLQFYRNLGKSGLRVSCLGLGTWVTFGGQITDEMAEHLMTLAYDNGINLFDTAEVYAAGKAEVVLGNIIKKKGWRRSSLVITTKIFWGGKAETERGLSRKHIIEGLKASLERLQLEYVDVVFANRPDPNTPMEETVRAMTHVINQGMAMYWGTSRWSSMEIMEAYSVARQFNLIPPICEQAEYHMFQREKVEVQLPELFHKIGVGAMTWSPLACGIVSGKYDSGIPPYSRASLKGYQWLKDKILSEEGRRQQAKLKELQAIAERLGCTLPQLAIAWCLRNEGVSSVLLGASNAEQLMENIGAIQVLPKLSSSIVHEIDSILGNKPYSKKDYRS

Row | SMILES | NADPH fluorescence slope
1 | COc1ccc(CNc2ccc(C(=O)O)cc2)cc1 | -3.9e-05
2 | COc1ccc(-c2cc(O)cc(O)c2)cc1 | -7.1e-05
3 | CCCC(=O)Nc1ccccc1-c1nnn(CC(=O)Nc2ccc(OCC)cc2)n1 | -0.000123
4 | CCOC(=O)c1c(-c2ccc(C)o2)csc1NC(=O)COC(=O)c1cccs1 | -5.7e-05
5 | O=C(Nc1cccc(Cl)c1)N1CCN(Cc2ccccc2)CC1 | -3.3e-05
6 | C/C=C/COC(=O)c1[nH]c2c(c1C)C(=O)CC(c1ccco1)C2 (stereo not given) | -1.1e-06
7 | CC(=O)NC(CCS(C)(=O)=O)C(=O)Nc1cccc(C)c1C (stereo not given) | -7e-05
8 | CCOC(=O)c1cn(CC)c2cc(N3CCOCC3)c(F)cc2c1=O | -1e-05
9 | CCCCC(=O)NCCc1ccc(S(N)(=O)=O)cc1 | -5.1e-05
10 | CCOc1ccc(-c2c(C#N)c(N)nc3c2c(=O)n(C)c(=O)n3C)cc1OC | -5.7e-05
11 | COc1ccc(NC(=O)c2cc(C)on2)cc1OC | -3.2e-06
12 | COc1ccc(CCNS(=O)(=O)c2ccc3oc(C(=O)O)c(C)c3c2)cc1OC | 6.2e-05
13 | O=C(Nc1cccnc1)c1ccc2c(c1)C(=O)N(Cc1cccnc1)C2=O | -1.2e-05
14 | CCCc1nnc2n1N=C(c1ccc(OC)c(OC)c1)CS2 | -5.6e-05
15 | CC(C)(C)NC(=O)CN(C(=O)CS(=O)CC(=O)Nc1ccc(F)cc1)c1ccc(Cl)cc1 (stereo not given) | 1.3e-05
16 | O=C(Nc1nnc(CCN2CCCCC2)s1)C1CCCCC1 | -6e-05
17 | CCCCS(=O)(=O)NC1=NCN(CCOC(=O)c2ccccc2)CN1 | -4.1e-05
18 | CCCCc1n[nH]c2c1C(=O)CC(C)(C)C2 | -4.7e-05
19 | COc1ccc(OCCSc2nc3ccccc3n2CC(=O)O)cc1 | -5.2e-05
20 | COc1ccc(OC)c(NC(=O)CSc2nnc(Cc3cccn3C)n2-c2ccc(F)cc2)c1 | 1.6e-05

Row | SMILES | NADPH fluorescence slope
21 | COc1ccc(N2CCN(C(=O)C(C)(C)Oc3ccc(Cl)cc3)CC2)cc1 | -4.3e-05
22 | O=C(Nc1ccncc1)C1c2ccccc2Oc2ccccc21 | -1e-05
23 | COCCN(CC(=O)NCc1ccccc1)C(=O)CCC(=O)Nc1ccccn1 | -2.7e-05
24 | COc1cc2c(cc1OC)C(c1ccc(C)o1)CC(=O)N2 (stereo not given) | -3e-05
25 | Cc1cc(O)c(-c2cc(C(=O)Nc3ccc(S(=O)(=O)N4CCOCC4)cc3)[nH]n2)cc1C | -1.4e-05
26 | O=C(CSc1oc(-c2ccco2)nc1S(=O)(=O)c1ccccc1)NCC1CCCO1 (stereo not given) | -4.8e-05
27 | NCCN1CCN(CCN)CC1 | -1.1e-05
28 | NC(=O)CSc1nnc(-c2cc3ccccc3o2)n1Cc1ccccc1 | 1.6e-05
29 | Cc1ccc(-n2nc(C)c3cc(C(=O)O)sc32)cc1 | -5e-05
30 | CC1CCN(C(=O)CSCC(=O)Nc2nc(-c3cccs3)cs2)CC1 | -1.9e-05
31 | COc1ccc(C2=NO[C@@H]3C(=O)N(c4cccc(C)c4C)C(=O)[C@H]23)cc1OC | -4.9e-05
32 | CCOc1ccccc1NC(=O)CC1Nc2cc(C)c(C)cc2NC1=O (stereo not given) | -1.1e-05
33 | CC1=C(C(=O)OCc2ccccc2)C(c2ccc(C)o2)C2=C(CCCC2=O)N1 (stereo not given) | -3.8e-05
34 | Cc1c(C)n(C)c2ccc(C(=O)NCc3cccs3)cc12 | -3e-05
35 | NC(=O)c1c(NC(=O)CN2CCCC2)sc2c1CCCC2 | -1.9e-05
36 | CCOC(=O)c1sc(NC(=O)CSc2nnc3c4ccccc4n(CC)c3n2)nc1C | -1.9e-05
37 | CCS(=O)(=O)N1CCCC(C(=O)NCCc2ccc(OC)c(OC)c2)C1 (stereo not given) | 4.5e-06
38 | CC(=O)n1cc(-c2ccncc2)c2ccccc21 | -1.3e-05
39 | CN(C1CCCCC1)S(=O)(=O)c1ccc(NC(=O)c2ccco2)cc1 | -4.1e-05
40 | COc1cccc(CN2CCN(C(=O)CC(C)C)CC2)c1 | 2.2e-06

These compounds were tested against Alpha-2C adrenergic receptor (Homo sapiens) (UniProt P18825) (assay: modulators of alpha2C/GIRK thallium flux, primary screen, cell-based, HEK293 alpha2C/GIRK1/2 (AID 624;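 note: slope of fluorescence ratio to pre-addition baseline per second over 15 to 24 s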)). Details: thallium flux BTC fluorescence, at 10 µM, actives lie on both sides.
Sequence of Alpha-2C adrenergic receptor (Homo sapiens) (P18825 whole entry, looked up): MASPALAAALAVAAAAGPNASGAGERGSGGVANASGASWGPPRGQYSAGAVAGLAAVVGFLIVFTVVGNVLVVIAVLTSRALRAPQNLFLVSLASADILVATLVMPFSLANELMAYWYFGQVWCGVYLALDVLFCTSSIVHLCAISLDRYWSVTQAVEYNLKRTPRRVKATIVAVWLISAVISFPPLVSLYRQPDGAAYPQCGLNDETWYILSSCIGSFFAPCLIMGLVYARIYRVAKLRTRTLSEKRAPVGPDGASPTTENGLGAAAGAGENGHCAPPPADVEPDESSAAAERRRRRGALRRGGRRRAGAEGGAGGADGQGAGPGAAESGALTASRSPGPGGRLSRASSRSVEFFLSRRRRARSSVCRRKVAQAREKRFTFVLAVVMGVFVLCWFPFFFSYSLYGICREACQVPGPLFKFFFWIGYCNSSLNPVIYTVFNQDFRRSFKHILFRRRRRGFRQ

Row | SMILES | slope
41 | COc1ccc(CNc2ccc(C(=O)O)cc2)cc1 | 0.00575
42 | COc1ccc(-c2cc(O)cc(O)c2)cc1 | 0.00555
43 | CCCC(=O)Nc1ccccc1-c1nnn(CC(=O)Nc2ccc(OCC)cc2)n1 | 0.00619
44 | CCOC(=O)c1c(-c2ccc(C)o2)csc1NC(=O)COC(=O)c1cccs1 | 0.00798
45 | O=C(Nc1cccc(Cl)c1)N1CCN(Cc2ccccc2)CC1 | 0.00631
46 | C/C=C/COC(=O)c1[nH]c2c(c1C)C(=O)CC(c1ccco1)C2 (stereo not given) | 0.00708
47 | CC(=O)NC(CCS(C)(=O)=O)C(=O)Nc1cccc(C)c1C (stereo not given) | 0.00627
48 | CCOC(=O)c1cn(CC)c2cc(N3CCOCC3)c(F)cc2c1=O | 0.00553
49 | CCCCC(=O)NCCc1ccc(S(N)(=O)=O)cc1 | 0.0057
50 | CCOc1ccc(-c2c(C#N)c(N)nc3c2c(=O)n(C)c(=O)n3C)cc1OC | 0.00459
51 | COc1ccc(NC(=O)c2cc(C)on2)cc1OC | 0.00386
52 | COc1ccc(CCNS(=O)(=O)c2ccc3oc(C(=O)O)c(C)c3c2)cc1OC | 0.00543
53 | O=C(Nc1cccnc1)c1ccc2c(c1)C(=O)N(Cc1cccnc1)C2=O | 0.00348
54 | CCCc1nnc2n1N=C(c1ccc(OC)c(OC)c1)CS2 | 0.00347
55 | CC(C)(C)NC(=O)CN(C(=O)CS(=O)CC(=O)Nc1ccc(F)cc1)c1ccc(Cl)cc1 (stereo not given) | 0.00479
56 | O=C(Nc1nnc(CCN2CCCCC2)s1)C1CCCCC1 | 0.00451
57 | CCCCS(=O)(=O)NC1=NCN(CCOC(=O)c2ccccc2)CN1 | 0.0043
58 | CCCCc1n[nH]c2c1C(=O)CC(C)(C)C2 | 0.00506
59 | COc1ccc(OCCSc2nc3ccccc3n2CC(=O)O)cc1 | 0.00591
60 | COc1ccc(OC)c(NC(=O)CSc2nnc(Cc3cccn3C)n2-c2ccc(F)cc2)c1 | 0.00527

Row | SMILES | slope
61 | COc1ccc(N2CCN(C(=O)C(C)(C)Oc3ccc(Cl)cc3)CC2)cc1 | 0.00674
62 | O=C(Nc1ccncc1)C1c2ccccc2Oc2ccccc21 | 0.0059
63 | COCCN(CC(=O)NCc1ccccc1)C(=O)CCC(=O)Nc1ccccn1 | 0.00555
64 | COc1cc2c(cc1OC)C(c1ccc(C)o1)CC(=O)N2 (stereo not given) | 0.00589
65 | Cc1cc(O)c(-c2cc(C(=O)Nc3ccc(S(=O)(=O)N4CCOCC4)cc3)[nH]n2)cc1C | 0.00629
66 | O=C(CSc1oc(-c2ccco2)nc1S(=O)(=O)c1ccccc1)NCC1CCCO1 (stereo not given) | 0.00481
67 | NCCN1CCN(CCN)CC1 | 0.00707
68 | NC(=O)CSc1nnc(-c2cc3ccccc3o2)n1Cc1ccccc1 | 0.003
69 | Cc1ccc(-n2nc(C)c3cc(C(=O)O)sc32)cc1 | 0.00582
70 | CC1CCN(C(=O)CSCC(=O)Nc2nc(-c3cccs3)cs2)CC1 | 0.00893
71 | COc1ccc(C2=NO[C@@H]3C(=O)N(c4cccc(C)c4C)C(=O)[C@H]23)cc1OC | 0.00915
72 | CCOc1ccccc1NC(=O)CC1Nc2cc(C)c(C)cc2NC1=O (stereo not given) | 0.00531
73 | CC1=C(C(=O)OCc2ccccc2)C(c2ccc(C)o2)C2=C(CCCC2=O)N1 (stereo not given) | 0.00603
74 | Cc1c(C)n(C)c2ccc(C(=O)NCc3cccs3)cc12 | 0.00486
75 | NC(=O)c1c(NC(=O)CN2CCCC2)sc2c1CCCC2 | 0.00312
76 | CCOC(=O)c1sc(NC(=O)CSc2nnc3c4ccccc4n(CC)c3n2)nc1C | 0.00568
77 | CCS(=O)(=O)N1CCCC(C(=O)NCCc2ccc(OC)c(OC)c2)C1 (stereo not given) | 0.00594
78 | CC(=O)n1cc(-c2ccncc2)c2ccccc21 | 0.00696
79 | CN(C1CCCCC1)S(=O)(=O)c1ccc(NC(=O)c2ccco2)cc1 | 0.00468
80 | COc1cccc(CN2CCN(C(=O)CC(C)C)CC2)c1 | 0.00544
